Screening data (PubChem BioAssay)
Shiga inhibitor – A qHTS for Small Molecule Inhibitors of Shiga Toxin; Vero cells, Shiga toxin protein synthesis inhibition reporter; inhibition, % at 38.7 µM; actives 9.2% (n = 290,000); AID 2315, 2010; in the data active = inhibition mostly above about 28%, no sharp cut-off; inactive = mostly below about 43%
SARS PLpro yeast – qHTS of Yeast-based Assay for SARS-CoV PLP; S. cerevisiae expressing SARS-CoV PLpro, growth rescue; Potency, µM (doses to about 32.9 µM), most hits filed as activators; actives 0.19% (n = 330,000); note: nearly all actives have a fitted effect of over 55% in size
Cycloheximide cs – Cycloheximide Counterscreen for Small Molecule Inhibitors of Shiga Toxin; cell reporter, cycloheximide protein synthesis inhibition counterscreen; max response, %; actives 12% (n = 300,000); in the data active = max response mostly above about 13%, no sharp cut-off; inactive = mostly below about 14%; note: read at 38.3 µM for the half of the compounds with a filed dose
NS1 function inh – qHTS Assay for Inhibitors of Influenza NS1 Protein Function; Potency, µM (top dose mostly 46.1 µM); actives 0.4% (n = 270,000); AID 2326, 2010; note: actives are rising curves; nearly all actives have a fitted effect of over 50% in size
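A cell-based growth assay was used: compounds that relieve NS1-induced slow growth of budding yeast raise OD600. Assay medium was yeast nitrogen base with ammonium sulphate and -URA supplement, pH 6.0, with 2% galactose.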
Large screens that a line does not name were inactive. Most compounds without a hit are left out; they make up all but 12% or so of the library. Unless noted, calls come from the whole dose curve.

COc1ccc(Br)cc1S(=O)(=O)N1CCCc2ccccc21	Shiga inhibitor 36, Cycloheximide cs 20
CCC(=O)N1CCN(c2nc3ccccc3s2)CC1	Cycloheximide cs 22.6
Cc1cc2oc(=O)cc(CN3CCC(C)CC3)c2cc1C	Cycloheximide cs 20
CC(C)c1ccc(NC(=S)NNC(=O)c2cccs2)cc1	Shiga inhibitor 72, Cycloheximide cs 42
CCOC(=O)C1CCN(C2=C(NS(=O)(=O)c3ccc(Cl)cc3)C(=O)c3ccccc3C2=O)CC1	none
Cc1nc(N)sc1N=Nc1ccc(F)cc1	Shiga inhibitor 62, Cycloheximide cs 49
CC1CCCN(C2=C(NS(=O)(=O)c3ccc(Br)cc3)C(=O)c3ccccc3C2=O)C1 (configuration not stated)	none
c1cncc(-c2nnc(-c3ccco3)o2)c1	none
Nc1nnc(SCc2cn3cc(Cl)ccc3n2)s1	Shiga inhibitor 84, Cycloheximide cs 28
COc1ccc(C(=O)O/N=C(/c2ccccc2)c2ccncc2)cc1	Shiga inhibitor 61, Cycloheximide cs 42 (no result: NS1 function inh)
Cc1ccc(S(=O)(=O)NC(=O)NCCCCNC(=O)NS(=O)(=O)c2ccc(C)cc2)cc1	none
OC[C@H](S)CS	none (no result: Shiga inhibitor, SARS PLpro yeast, Cycloheximide cs)
CC(CN(C)Cc1ccccc1)OC(=O)c1ccc2c(c1)OCCO2 (configuration not stated)	Cycloheximide cs 31
CC(C)c1nnc(NC(=O)c2ccc3ccccc3c2)s1	Shiga inhibitor 107.8, Cycloheximide cs 51.4
CC(C)NC(=O)Nc1ccc2c(c1)C(=O)N([C@H](C)CO)C[C@H](C)[C@@H](CN(C)S(C)(=O)=O)O2	none (no result: Shiga inhibitor, Cycloheximide cs, NS1 function inh)
O=C(NNC(=S)NC(=O)c1cccs1)c1ccc(NC(=O)c2ccccc2)cc1	NS1 function inh inconclusive
Cc1ccoc1C(=O)Nc1ccc2ccccc2c1	Cycloheximide cs 41
CCn1cnc2cc(NCc3ccncc3)ccc21	none
CCc1ccc(/C=C2\Oc3ccc(C(=O)OC)cc3C2=O)cc1	none
Cn1nnnc1SCC(=O)Nc1ccc2c(c1)OCO2	Shiga inhibitor 114.4, Cycloheximide cs 26.2
O=C1C=C(NCc2ccccc2)c2ccccc2C1=O	Shiga inhibitor 81, Cycloheximide cs 56
CC1(C(=O)Nc2ccc3ccccc3c2)CC1(Br)Br (configuration not stated)	Shiga inhibitor 65.3, Cycloheximide cs 28.9
Cc1cc(C)nc(NC(=O)/C=C/c2ccccc2Cl)c1	Shiga inhibitor 31.5, Cycloheximide cs 30.3
CC(C)[n+]1ccn(C2=C([O-])c3ccccc3C(=O)/C2=N\S(=O)(=O)c2ccccc2)c1	none
COc1ccc(CN2CCNC(=O)C2CC(=O)N(C)C2CCOCC2)c(F)c1 (configuration not stated)	none
CCOc1ccccc1C1NC(=O)CCC1[N+](=O)[O-] (configuration not stated)	none
O=C(N/N=C/c1ccccn1)c1ccc(N/N=C/c2ccccn2)cc1	Shiga inhibitor 63.4, Cycloheximide cs 28.6 (no result: NS1 function inh)
O=C(NC1CCCC1)c1cc(-c2cccc(Cl)c2)on1	Shiga inhibitor 131, Cycloheximide cs 37
O=C(Nc1cccnc1)c1ccc(COc2ccccc2Br)cc1	Cycloheximide cs 24.3
CN(C)c1ccc(/C=N/NS(=O)(=O)c2ccc(Br)cc2)cc1	none
CCOC(=O)c1c(C)[nH]c(C)c1C(=O)COC(=O)CCc1ccccc1	none (no result: Shiga inhibitor, Cycloheximide cs, NS1 function inh)
CC(C)Cc1cc(C(=O)Nc2cc(Cl)ccc2Cl)no1	none
C=CCOC(=O)C1=C(C)NC(=O)NC1C1CC=CCC1 (configuration not stated)	NS1 function inh inconclusive
CC1(C)Cc2c(cnn2-c2ccc(F)cc2)C(NC(=O)c2ccc(=O)oc2)C1 (configuration not stated)	Cycloheximide cs 22
CC#CC(=O)N1CCCC(Cc2cccc(OC)c2)(C(=O)OCC)C1 (configuration not stated)	Shiga inhibitor 33, Cycloheximide cs 43
Cc1c(NCc2cc(Cl)cc(Cl)c2O)c(=O)n(-c2ccccc2)n1C	none
O=C(NC(=O)N1CCCC1)c1csnn1	none
COc1ccc(NC(=O)CCCn2c(=O)c3sccc3n(Cc3ccccc3)c2=O)cc1	SARS PLpro yeast inconclusive, Cycloheximide cs 26, NS1 function inh inconclusive
CCOC(=O)N1CCC(N2CCN(C3CCCC3)C(CCO)C2)CC1 (configuration not stated)	none
S=c1[nH]nc(Cc2ccc(Cl)cc2)o1	none
CC(/C=N/NC(=O)c1cc(-c2cccs2)[nH]n1)=C\c1ccccc1	none
CC(/C=N/NC(=O)CSc1ccccn1)=C\c1ccc(C(C)C)cc1	Shiga inhibitor active, Cycloheximide cs 108
Cc1nc(NC(=O)C2CC2)sc1C(=O)Nc1ccccc1	none
